# A number with no mark means an inactive call.
# Legend:
# Assay in all cases: log2 ratio of Biotin-Ahx-Ub-VS probe labelling (fragment/DMSO); higher = less target engagement (more negative = stronger competition), active = hit call of the paper (q ≤ 0.05, log2 ratio ≤ -1)
# Settings in all cases: compound concentration: 200 uM; treatment time: 3 h
# [1] = biological target: T1, USP19 (UniProt O94966)
# T1 sequence (whole entry): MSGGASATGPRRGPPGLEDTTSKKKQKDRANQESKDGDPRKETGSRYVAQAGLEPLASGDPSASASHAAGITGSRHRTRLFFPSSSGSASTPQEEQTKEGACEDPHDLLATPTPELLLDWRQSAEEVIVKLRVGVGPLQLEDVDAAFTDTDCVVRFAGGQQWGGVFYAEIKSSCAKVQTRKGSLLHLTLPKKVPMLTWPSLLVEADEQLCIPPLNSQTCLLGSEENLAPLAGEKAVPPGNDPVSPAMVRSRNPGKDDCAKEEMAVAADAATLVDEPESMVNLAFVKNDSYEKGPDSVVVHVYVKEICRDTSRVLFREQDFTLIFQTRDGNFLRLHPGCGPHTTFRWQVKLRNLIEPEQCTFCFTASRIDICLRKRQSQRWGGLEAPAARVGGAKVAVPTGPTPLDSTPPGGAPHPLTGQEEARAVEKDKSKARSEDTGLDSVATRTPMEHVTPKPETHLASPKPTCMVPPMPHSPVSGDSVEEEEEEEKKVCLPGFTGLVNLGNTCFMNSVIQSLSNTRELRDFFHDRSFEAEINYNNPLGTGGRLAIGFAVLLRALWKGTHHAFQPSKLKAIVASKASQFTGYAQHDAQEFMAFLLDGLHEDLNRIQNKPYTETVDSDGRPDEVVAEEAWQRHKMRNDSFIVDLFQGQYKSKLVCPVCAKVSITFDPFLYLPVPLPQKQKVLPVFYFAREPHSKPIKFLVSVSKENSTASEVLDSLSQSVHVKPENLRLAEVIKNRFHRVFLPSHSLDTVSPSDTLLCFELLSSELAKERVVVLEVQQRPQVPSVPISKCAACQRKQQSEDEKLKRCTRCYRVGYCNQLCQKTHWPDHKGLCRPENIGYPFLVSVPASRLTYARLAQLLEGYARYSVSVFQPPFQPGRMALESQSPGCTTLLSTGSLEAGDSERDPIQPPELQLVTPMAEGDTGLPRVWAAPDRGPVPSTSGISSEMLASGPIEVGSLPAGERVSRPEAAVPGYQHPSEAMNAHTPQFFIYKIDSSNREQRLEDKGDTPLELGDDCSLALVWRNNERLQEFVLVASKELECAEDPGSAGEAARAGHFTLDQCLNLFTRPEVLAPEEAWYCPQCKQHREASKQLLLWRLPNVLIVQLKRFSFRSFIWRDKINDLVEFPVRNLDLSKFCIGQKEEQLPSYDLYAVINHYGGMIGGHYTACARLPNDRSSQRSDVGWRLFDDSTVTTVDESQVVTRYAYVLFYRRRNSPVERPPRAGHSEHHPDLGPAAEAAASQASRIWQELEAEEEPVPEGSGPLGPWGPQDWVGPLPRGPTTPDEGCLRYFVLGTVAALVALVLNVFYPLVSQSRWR
# How it was run: (§1)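 HEK293T lysate in Tris/CHAPS/IGEPAL buffer with protease inhibitors (495 µg per sample) was given fragment at 200 µM or vehicle for 3 h, in triplicate. It then received Biotin-Ahx-Ub-VS at 0.5 µM final for 1 h. Labelled DUBs were NeutrAvidin-enriched, digested with LysC and trypsin, and run by diaPASEF LC-MS/MS. Values are average log2 fragment/vehicle ratios by unpaired t-test on global-median-normalised Spectronaut quantities of proteins with ≥2 unique peptides.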
# [2] = biological target: USP24 (UniProt Q9UPU5)
# Sequence of USP24 (Q9UPU5 whole entry): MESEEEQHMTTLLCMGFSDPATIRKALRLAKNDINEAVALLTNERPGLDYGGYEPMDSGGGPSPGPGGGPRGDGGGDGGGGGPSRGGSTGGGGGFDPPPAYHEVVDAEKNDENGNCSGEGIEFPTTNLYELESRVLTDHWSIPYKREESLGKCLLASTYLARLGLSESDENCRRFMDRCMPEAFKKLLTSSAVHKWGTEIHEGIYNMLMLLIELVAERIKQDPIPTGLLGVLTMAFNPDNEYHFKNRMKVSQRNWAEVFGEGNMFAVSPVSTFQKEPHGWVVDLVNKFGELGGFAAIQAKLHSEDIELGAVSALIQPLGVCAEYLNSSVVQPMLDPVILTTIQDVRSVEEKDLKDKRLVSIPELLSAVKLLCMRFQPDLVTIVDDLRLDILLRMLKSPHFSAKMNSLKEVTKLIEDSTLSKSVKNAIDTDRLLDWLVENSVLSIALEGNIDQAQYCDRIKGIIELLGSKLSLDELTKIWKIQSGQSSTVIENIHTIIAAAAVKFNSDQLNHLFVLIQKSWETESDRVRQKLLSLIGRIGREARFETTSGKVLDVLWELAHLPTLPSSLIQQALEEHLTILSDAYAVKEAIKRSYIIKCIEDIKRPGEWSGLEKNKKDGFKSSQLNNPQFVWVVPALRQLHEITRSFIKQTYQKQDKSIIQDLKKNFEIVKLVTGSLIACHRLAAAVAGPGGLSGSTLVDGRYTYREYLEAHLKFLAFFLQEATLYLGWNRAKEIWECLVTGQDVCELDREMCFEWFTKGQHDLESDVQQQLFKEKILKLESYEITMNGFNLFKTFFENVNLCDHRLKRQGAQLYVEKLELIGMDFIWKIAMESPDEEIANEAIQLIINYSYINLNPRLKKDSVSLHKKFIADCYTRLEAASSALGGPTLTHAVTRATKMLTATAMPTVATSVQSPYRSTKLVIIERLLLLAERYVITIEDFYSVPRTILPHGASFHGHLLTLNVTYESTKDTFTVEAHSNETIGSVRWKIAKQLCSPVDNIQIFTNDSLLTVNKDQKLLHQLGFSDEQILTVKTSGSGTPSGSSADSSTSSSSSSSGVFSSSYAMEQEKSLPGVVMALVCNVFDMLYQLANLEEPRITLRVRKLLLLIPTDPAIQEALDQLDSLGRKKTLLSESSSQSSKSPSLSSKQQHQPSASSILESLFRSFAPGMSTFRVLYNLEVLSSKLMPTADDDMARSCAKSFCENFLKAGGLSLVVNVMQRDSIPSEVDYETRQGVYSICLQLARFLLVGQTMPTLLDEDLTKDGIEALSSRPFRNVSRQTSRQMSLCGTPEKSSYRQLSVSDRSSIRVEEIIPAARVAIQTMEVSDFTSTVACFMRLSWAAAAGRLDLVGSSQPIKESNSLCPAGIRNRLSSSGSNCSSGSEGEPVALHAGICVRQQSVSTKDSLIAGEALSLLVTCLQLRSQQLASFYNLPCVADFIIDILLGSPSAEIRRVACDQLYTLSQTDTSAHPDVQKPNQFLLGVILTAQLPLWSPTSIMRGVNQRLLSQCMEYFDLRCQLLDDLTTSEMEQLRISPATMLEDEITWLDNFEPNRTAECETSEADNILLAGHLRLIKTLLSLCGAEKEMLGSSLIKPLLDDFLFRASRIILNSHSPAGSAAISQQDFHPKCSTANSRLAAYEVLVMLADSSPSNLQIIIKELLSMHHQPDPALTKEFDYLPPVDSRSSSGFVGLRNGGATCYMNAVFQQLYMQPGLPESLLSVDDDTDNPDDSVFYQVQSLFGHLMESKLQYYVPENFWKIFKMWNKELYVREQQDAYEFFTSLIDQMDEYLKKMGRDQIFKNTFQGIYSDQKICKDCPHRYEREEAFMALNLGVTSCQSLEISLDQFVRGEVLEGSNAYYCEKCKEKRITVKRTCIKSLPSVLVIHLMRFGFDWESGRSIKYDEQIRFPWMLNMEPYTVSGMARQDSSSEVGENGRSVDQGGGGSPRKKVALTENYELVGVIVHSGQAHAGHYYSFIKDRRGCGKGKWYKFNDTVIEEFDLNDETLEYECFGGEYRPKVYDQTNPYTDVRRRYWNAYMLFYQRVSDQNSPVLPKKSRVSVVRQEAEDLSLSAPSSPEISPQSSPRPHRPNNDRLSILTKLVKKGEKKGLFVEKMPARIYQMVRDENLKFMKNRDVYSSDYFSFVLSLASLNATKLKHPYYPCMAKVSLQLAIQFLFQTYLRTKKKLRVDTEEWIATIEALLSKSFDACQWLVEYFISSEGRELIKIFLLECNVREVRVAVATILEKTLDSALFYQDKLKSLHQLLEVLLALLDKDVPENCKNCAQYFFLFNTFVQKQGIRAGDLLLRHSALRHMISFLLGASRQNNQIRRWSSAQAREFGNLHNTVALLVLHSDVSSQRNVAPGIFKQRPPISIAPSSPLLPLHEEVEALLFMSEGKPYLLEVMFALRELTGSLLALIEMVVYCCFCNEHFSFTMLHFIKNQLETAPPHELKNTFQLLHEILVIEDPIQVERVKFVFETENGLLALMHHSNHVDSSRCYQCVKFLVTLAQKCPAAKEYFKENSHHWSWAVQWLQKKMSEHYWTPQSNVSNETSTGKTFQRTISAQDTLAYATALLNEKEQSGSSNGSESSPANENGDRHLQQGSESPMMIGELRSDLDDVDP
# How it was run: as §1
# [3] = biological target: T2, USP25 (UniProt Q9UHP3)
# T2 sequence (whole entry): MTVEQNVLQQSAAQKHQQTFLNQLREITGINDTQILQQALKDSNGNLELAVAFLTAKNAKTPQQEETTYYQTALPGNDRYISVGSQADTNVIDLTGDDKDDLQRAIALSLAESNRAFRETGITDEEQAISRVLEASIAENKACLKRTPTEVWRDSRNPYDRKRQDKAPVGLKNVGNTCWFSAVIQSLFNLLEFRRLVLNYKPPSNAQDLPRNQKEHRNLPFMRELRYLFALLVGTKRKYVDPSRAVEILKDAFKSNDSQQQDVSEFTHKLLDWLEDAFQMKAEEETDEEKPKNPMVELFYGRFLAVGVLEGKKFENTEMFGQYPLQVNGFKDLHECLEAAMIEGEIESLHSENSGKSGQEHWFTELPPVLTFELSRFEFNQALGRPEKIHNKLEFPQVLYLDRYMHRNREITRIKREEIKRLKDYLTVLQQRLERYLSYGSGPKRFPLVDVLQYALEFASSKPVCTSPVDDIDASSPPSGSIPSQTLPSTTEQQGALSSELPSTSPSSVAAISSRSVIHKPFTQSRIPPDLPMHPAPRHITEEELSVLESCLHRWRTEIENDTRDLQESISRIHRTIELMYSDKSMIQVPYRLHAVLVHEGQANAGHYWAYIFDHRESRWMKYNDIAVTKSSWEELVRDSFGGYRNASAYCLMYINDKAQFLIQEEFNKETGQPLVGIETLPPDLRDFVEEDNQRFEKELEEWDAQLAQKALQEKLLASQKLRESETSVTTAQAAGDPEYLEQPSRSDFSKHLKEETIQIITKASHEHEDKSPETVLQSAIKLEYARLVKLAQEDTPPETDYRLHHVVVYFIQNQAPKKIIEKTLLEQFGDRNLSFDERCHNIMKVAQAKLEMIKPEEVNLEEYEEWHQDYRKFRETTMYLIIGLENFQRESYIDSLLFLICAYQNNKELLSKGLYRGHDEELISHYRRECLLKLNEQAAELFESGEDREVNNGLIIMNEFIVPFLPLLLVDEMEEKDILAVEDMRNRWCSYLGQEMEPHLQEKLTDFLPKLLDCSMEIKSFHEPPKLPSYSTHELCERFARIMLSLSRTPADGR
# How it was run: as §1
# [4] = biological target: T3, USP28 (UniProt Q96RU2)
# T3 sequence (whole entry): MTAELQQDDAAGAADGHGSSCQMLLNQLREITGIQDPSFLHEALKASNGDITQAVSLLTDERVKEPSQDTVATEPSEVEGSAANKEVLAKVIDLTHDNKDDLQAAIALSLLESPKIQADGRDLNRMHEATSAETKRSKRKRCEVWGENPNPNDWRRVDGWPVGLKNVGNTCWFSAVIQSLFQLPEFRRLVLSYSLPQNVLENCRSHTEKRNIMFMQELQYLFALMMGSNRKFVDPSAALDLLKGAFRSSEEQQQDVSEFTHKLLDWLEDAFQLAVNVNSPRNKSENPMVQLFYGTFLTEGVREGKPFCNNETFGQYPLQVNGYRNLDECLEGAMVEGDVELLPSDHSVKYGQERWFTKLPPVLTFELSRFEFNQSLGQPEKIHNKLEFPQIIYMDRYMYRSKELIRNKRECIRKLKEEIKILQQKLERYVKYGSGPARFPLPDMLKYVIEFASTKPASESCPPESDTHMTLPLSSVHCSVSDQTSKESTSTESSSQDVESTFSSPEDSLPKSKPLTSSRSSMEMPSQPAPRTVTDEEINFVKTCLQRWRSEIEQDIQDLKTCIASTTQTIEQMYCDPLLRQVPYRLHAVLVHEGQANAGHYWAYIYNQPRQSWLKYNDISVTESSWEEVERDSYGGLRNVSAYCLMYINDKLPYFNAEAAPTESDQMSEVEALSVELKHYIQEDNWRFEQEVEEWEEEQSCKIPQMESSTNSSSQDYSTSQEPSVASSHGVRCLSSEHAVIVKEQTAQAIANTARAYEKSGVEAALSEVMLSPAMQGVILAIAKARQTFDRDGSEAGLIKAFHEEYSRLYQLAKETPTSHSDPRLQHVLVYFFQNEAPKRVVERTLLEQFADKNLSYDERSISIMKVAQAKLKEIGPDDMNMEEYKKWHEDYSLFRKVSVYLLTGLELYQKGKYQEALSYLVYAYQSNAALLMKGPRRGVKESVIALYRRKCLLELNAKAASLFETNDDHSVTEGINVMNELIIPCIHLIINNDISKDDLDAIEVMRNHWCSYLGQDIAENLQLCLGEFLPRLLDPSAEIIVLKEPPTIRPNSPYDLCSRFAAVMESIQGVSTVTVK
# How it was run: as §1
smiles,measurement,setting,value
O=C(CCl)Nc1cc(Cl)ccc1-n1cncn1,log2 ratio of Biotin-Ahx-Ub-VS probe labelling,[1],-0.987
same,log2 ratio of Biotin-Ahx-Ub-VS probe labelling,[2],-1.34 (active)
same,log2 ratio of Biotin-Ahx-Ub-VS probe labelling,[3],-1.65 (active)
same,log2 ratio of Biotin-Ahx-Ub-VS probe labelling,[4],-2.34 (active)
